Results reported in PubChem BioAssay AID1241 (SRMLSC, 2008).
The whole screen tested about 1,200 compounds, of which about 840 (70%) were called active. The rule behind the calls is not given here. So high a share suggests a set chosen from earlier hits. A selection follows. Measured potencies and affinities stand elsewhere.

Assay: compounds inducing NF-kB luciferase expression – cell-based, SH-SY5Y, dose response (AID 1241)
Settings: SH-SY5Y NF-kB promoter luciferase reporter; series mostly up to 30 µM

Compound	fold induction over control
COC(=O)C1C(=O)/C(=C/N(C)C)C(=O)CC1(C)C (centres undefined)	inactive
Clc1ccc(-c2cc(CSc3ccccc3)on2)cc1	inactive
O=C(NCCN1CCOCC1)c1cc(-c2cccs2)on1	inactive
O=C1N/C(=C/c2ccc(N3CCOCC3)o2)C(=O)N1c1ccccc1	inactive
CCOc1ccc(C2=NNC(c3cccs3)=Nc3ccc(OC)cc32)cc1	inactive
COc1ccc(/C=N/n2c(-c3cccs3)n[nH]c2=S)cc1	inactive
COc1ccc(/C=N/NC(=O)COc2ccccc2-c2ccccc2)cc1	inactive
COc1ccc(/C=N/Nc2ccc([N+](=O)[O-])cc2S(=O)(=O)N2CCN(C)CC2)cc1	inactive
CNC(=S)N/N=C(\C)c1ccc(N2CCOCC2)cc1	inactive
COC(=O)N/N=C(/c1ccccc1)C1CCCCC1	inactive
O=c1c2c(nc3cc(-c4cccc(Cl)c4)[nH]n13)CCC2	inactive
O=C(Nc1ccc2ccccc2c1)c1cnccn1	inactive
c1ccc(Nc2nc3ccccc3o2)cc1	inactive
NC(N)=N/N=C/c1ccc(OCc2ccc(Cl)cc2)cc1	inactive
Cn1cccc1/C=C1\Cc2ccccc2C1=O	inactive
COc1ccc(C(=O)/C=C/c2cccs2)c(OC(=O)c2cccc([N+](=O)[O-])c2)c1	inactive
COc1ccc(/C=C\c2nc(=O)c3ccccc3o2)cc1	inactive
Cc1nc(SCc2ccc(Cl)cc2)ncc1C(=O)O	inactive
CC(=O)Nc1cc2nn(-c3ccccc3)nc2cc1Cl	inactive
CC(C)CC(=O)Nc1ccc2c(c1)oc1ccccc12	inactive
COc1ccc(-[n+]2c(C)cc(/C=C3\Sc4ccccc4N3C)cc2C)cc1	inactive
Cc1ccc(C2=NN3C(C2)c2ccccc2OC32C(=O)Nc3ccccc32)cc1 (centres undefined)	inactive
Cc1[nH]n(-c2ccccc2)c(=O)c1C=NC1CCCCC1	inactive
C=CCN=Cc1c(C)[nH]n(-c2ccccc2)c1=O	inactive
O=C(Nc1ccccc1O)c1ccc(Cl)cc1	inactive
CCOC(=O)c1noc(C)c1C(=O)Nc1nccs1	inactive
COc1cccc(NC(=S)N(CCN(C)C)Cc2cccs2)c1	inactive

Compound	fold induction over control
O=C(c1ccco1)n1c(=S)nc2ccccn21	inactive
Cc1ccc(C(=O)CSc2nsc(C)c2C#N)cc1	inactive
Cc1cccc2nc(=S)n(C(=O)c3ccco3)n12	inactive
CCOC1CS(=O)(=O)CC1OCC (centres undefined)	inactive
O=C(c1ccccc1)c1ccccc1C(=O)N1CCCC1	inactive
COc1ccc(N=c2sc3ccccc3n2C)cc1	inactive
Cc1cccc(/C(N)=N/OC(=O)c2cccs2)c1	inactive
COc1ccc(N=C2C(=Nc3ccc(OC)cc3)N(c3ccccc3)C(=S)N2C(=O)c2ccc(Cl)cc2)cc1	inactive
COc1cc(C2C(S(=O)(=O)c3ccccc3)CON2C)ccc1OCc1ccc(F)cc1 (centres undefined)	inactive
O=C(Oc1ccccc1/C=C\C(=O)c1cc2ccccc2o1)c1ccccc1	inactive
Cn1c(SCc2ccc(C#N)cc2Cl)nc2ccccc21	inactive
c1ccc2nc3c(nc2c1)[nH]c1ccccc13	inactive
c1ccc(C2=Nc3ccccc3SC2c2nc3ccccc3[nH]2)cc1 (centres undefined)	inactive
COC(=O)c1ccc(COn2nnc3ccccc32)cc1	inactive
CCCOc1ccc2c3c(c(=O)oc2c1OCCC)CCC3	inactive
O=C(NCCCN1CCOCC1)c1cc(-c2ccccc2)on1	inactive
O=C(NCCN1CCOCC1)c1cc(-c2ccccc2)on1	inactive
COc1ccccc1-c1cc(C(=O)N2CCCCC2)no1	inactive
O=C(Oc1ccc(-c2ccccc2)cc1)N1CCCCC1	inactive
Cc1cccc(-c2cc3nc(C)cc(C)n3n2)c1	inactive
CNc1nc(-c2ccccn2)nnc1-c1ccccc1	inactive
CN1CCN(CC(=O)N2c3ccccc3C(C)(c3ccccc3)CC2(C)C)CC1 (centres undefined)	inactive
Cc1cccc(-c2noc(-c3ccc(F)cc3)n2)c1	inactive
O=C(Nc1ccc(N2CCCC2=O)cc1)c1cccc(F)c1	inactive
O=C(CSc1nc(Nc2ccccc2)nc(N2CCOCC2)n1)Nc1ccccc1Cl	inactive
Cc1ccc(-c2cnc3cc(C)nn3c2)cc1	inactive
CCCc1cc(C(=O)Nc2cc(Br)ccc2O)no1	inactive

Compound	fold induction over control
N#Cc1ncc(-c2ccc3c(c2)OCCOCCOCCOCCOCCO3)nc1C#N	inactive
CC1=C/C(=N\OS(=O)(=O)c2ccccc2)C(C)=CC1=O	inactive
Cn1c(-c2ccc(Br)o2)nc2cc(Br)ccc21	inactive
Clc1ccccc1-c1nnc(-c2cccs2)o1	inactive
O=C(Nc1nccs1)c1sc2ccccc2c1Cl	inactive
CCCCCCOc1ccc(OC(=O)c2ccncc2)cc1	inactive
CCCCCCOc1ccc(/C(N)=N/O)cc1	inactive
N#Cc1c(NCCO)nc(NCc2ccccc2)c2c1CCN(Cc1ccccc1)C2	inactive
CCC(=O)Nc1cccc(C(=O)/C=C/c2ccccc2)c1	inactive
Cc1ccccc1NC(=O)/C=C/c1ccc([N+](=O)[O-])s1	inactive
Cc1ccc(NC(=O)/C=C/c2cccs2)c([N+](=O)[O-])c1	inactive
Cc1nn(Cc2ccccc2)c(Cl)c1/C=C/C(=O)OCC(=O)N1CCCC1=O	inactive
Cc1cccc(NC(=O)c2csnn2)n1	inactive
COc1ccc(OCCOC(=O)c2[nH]c(C)c(C(C)=O)c2C)cc1	inactive
Cc1ccc(Nc2nc(N)nc(CSc3ncccn3)n2)cc1	inactive
Cc1cc(N2CCOCC2)ccc1/C=C1/SC(=O)NC1=O	inactive
Cc1ccc(/C=N/N=C/c2ccc(C)s2)s1	inactive
CCOC(=O)c1ccc(NC(=O)N2CCc3ccccc32)cc1	inactive
CCCCNC(=O)c1cc(-c2ccc(F)cc2)on1	inactive
COc1ccc2c(=O)c(-c3ccccc3)coc2c1	inactive
CN(C)c1ccc(C(=S)NCc2ccco2)cc1	inactive
Cc1nnc(SCC(=O)Nc2nsc(-c3ccc(C(C)(C)C)cc3)n2)s1	inactive
COc1ccc(C2=NN3C(C2)c2ccccc2OC32C(=O)N(C)c3ccccc32)cc1 (centres undefined)	inactive
CC(=O)c1cc(N2CCOCC2)ccc1[N+](=O)[O-]	inactive
O=C(O)/C=C\C(=O)Nc1ccccc1C#Cc1ccccc1	inactive
